From the supplement of paper PMC10338343
± gives the standard deviation.

Test system: MILI (PIWIL2) piRISC loaded with L1MC piRNA (26 nt)
Test: pre-steady-state target cleavage rate (min^-1); guide: L1MC piRNA 5'p-UAACUAAAUACUAUGCAAGCUGUAGG; MIWI and MILI are mouse PIWI proteins and EfPiwi is from a freshwater sponge; tags in brackets are library labels; higher = faster piRNA-guided slicing of the target
Summary of the method: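 Cleave-'n-Seq: 1 nM active affinity-purified piRISC with one synthetic guide and 0.1 nM transcribed, DNA-blocked target RNA library were mixed, with or without 500 nM GTSF1 partner protein, in HEPES–potassium acetate buffer at 33 °C for 0–8 or 0–960 min. Uncleaved targets were sequenced and normalised to depth and to weakly complementary targets, three trials were pooled, and k3 was capped at 0.0001 min^-1. The pre-steady-state cleavage rate was fitted […].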

[1] = auxiliary factor: none (no GTSF1)
[2] = auxiliary factor: 500 nM mouse GTSF1

Row | Sequence | pre-steady-state target cleavage rate [1] | pre-steady-state target cleavage rate [2]
1 | UCCUGGUACAGCUUGCAUACUUUUUAGUUA | 0.00598 ± 0.0037 | –
2 | UCCUGCUACACGAUGCAUAGUAUUUAGAAA | – | 0.183 ± 0.042
3 | UCCUGGAUGAGCUUCGAUAGUAUUUAGUAA | – | 0.0558 ± 0.012
4 | UCCUGGAUGUCGAACCAUAGAAAUUAGUUA | – | < 0.0001
5 | UCCUGGAACAGCUUGCAUUAGUAUUUAGUUA | – | 0.0128 ± 0.0055
6 | UCCUGGUACAGCUUGCAUAGUUUUUUGUUA | – | 0.0564 ± 0.015
7 | UCCUGGAAGAGCUUCCAUAGUAUUUAGUUA | – | 0.297 ± 0.085
8 | UCCUGGAUGUCCUUGCAUACAAUUUAGUUA | 0.00248 ± 0.0024 | –
9 | UCCUCCUACACGUUGCAUAGUAUUUUCAAA | – | 0.0568 ± 0.017
10 | UCCUGGUACACCUUGCAUAGUAUUUACUUA | – | 0.108 ± 0.041
11 | UCCUGCUACAGCUACGAUAGUAUUUAGUAA | – | 0.185 ± 0.035
12 | UCCUGGAUGAGCUUGCAUAGUAAAAAGUUA | – | 0.0673 ± 0.016
13 | UCCUGGAUGACCUUGCAUAGUUUUUAGUUA | – | 0.0191 ± 0.0076
14 | UCCUGGAUGUCGAAGCAUAGUAUUUAGAUUA | – | 0.00757 ± 0.0041
15 | UCCUGGAUGUGCUUGCAUAGUAUUUAGAUA | – | 0.0576 ± 0.014
16 | UCCUGGUACAGCUUGCAUAGUAUAAACAAA | – | 0.0195 ± 0.0074
17 | UCCUGCUACAGCUUGCAAUGUAUUUAGAAA | – | 0.0407 ± 0.013
18 | UCCUGGAUGUGCUUGCAUAGUAUAUAGUUA | – | 0.083 ± 0.014
19 | UCCUGGUAGUCCUUGCAUAGUAUUUACAAA | – | 0.00835 ± 0.0045
20 | UCCUGGAUGUCGAACCAUAGUAUUUAGUUU [g2:g15:cont:t1U] | – | 0.00385 ± 0.0021
21 | UCCUGGAUCAGGUUGCAUAGUAUUUACAAA | – | 0.0312 ± 0.011
22 | UCCUGGAUGUCGAUGCAUAGUAUGUAGUUA | – | 0.0337 ± 0.0087
23 | UCCUGGAUGUCCUUCCAUAGUAUUUAGUAA | – | 0.0112 ± 0.0045
24 | UCCUCCAUGAGCUUGCAUAGUAUUUUCAAA | – | 0.0168 ± 0.0069
25 | UCCUGGAACACCUUGCAUAGUAUUUAGAUA | – | 0.183 ± 0.043
26 | UCCUCCUUGUGCUUGCAUAGUAUUUUCAAA | – | 0.0192 ± 0.0073
27 | UCCUGGAUGAGCUUGCAUAGUAUAUAGUAA | – | 0.163 ± 0.039

Row | Sequence | pre-steady-state target cleavage rate [1] | pre-steady-state target cleavage rate [2]
28 | UCCUGGAUCAGCAAGCAUAGUAUUUUCAAA | – | 0.024 ± 0.0074
29 | UCCUGGAUGUCGAUCCUUAGUAUUUAGUUA | < 0.0001 | –
30 | UCCUCCUACAGCUUGCAUAGUUAAAUCAAA [g10:g26:cont:t1A] | – | 0.0191 ± 0.0072
31 | UCCUGGAUGUCGAACCAUAGAAUUUAGUUA | – | < 0.0001
32 | UCCUGGAUGUCGUUGCAUAGUAUUUAUUUA | – | 0.0344 ± 0.011
33 | UCCUGGUACAGCUUGCAUAGUAUUUACUAA | – | 0.0179 ± 0.0081
34 | UCCUCGAACAGCUUGCAUAGUAUUUUCAAA | – | 0.102 ± 0.021
35 | UCCUGCUACAGCUUGCAUAGUAAAAACAAA | – | 0.0234 ± 0.01
36 | UCCUGGAUGUCGUUCCAUAGUAUUUAGAUA | < 0.0001 | –
37 | UCCUGGAUGUCGAACCAUAGUAUUAUGUUA | < 0.0001 | –
38 | UCCUGGAUGUCGAACCAUAGUAUUUUGUAA | < 0.0001 | –
39 | UCCUGGUACAGCUUGCUAUGUAUUUAGUAA | – | 0.00603 ± 0.0046
40 | UCCUGGAUCAGCUUGCAUAUGUAUUUAGUUA | – | 0.00465 ± 0.0046
41 | UCCUGGAACAGCUUGCAUAGUUUAUAGUUA | – | 0.029 ± 0.0097
42 | UCCUGGAUGUCGUAGCAUAGUUUUUAGUUA | – | 0.00685 ± 0.0041
43 | UCCUGGUACAGCUUGCUAAGUAUUUAGUAA | – | 0.036 ± 0.012
44 | UCCUGGAUGUCCAUGCAUACUAUUUAGUUA | – | 0.0122 ± 0.0052
45 | UCCUGGAUGUCCUUGCAUAGUAUAAUCAAA [g8:g19:cont:t1A] | – | 0.00606 ± 0.0037
46 | UCCUGGAACAGCUUGCAUAGUUAAUAGUUA | – | 0.0282 ± 0.01
47 | UCCUGGAUGUCCUUGGCAUAGUAUUUAGUUA | – | 0.566 ± 0.19
48 | UCCUGGUACAGGUUGCAUAGUAUUUAGAAA | – | 0.043 ± 0.013
49 | UCCUGGAUGUCGAUGAUAGUAUUUAGUUA | < 0.0001 | –
50 | UCCUGGAUCAGCUUGCUAUGUAUUUAGAAA | – | 0.00524 ± 0.0033
51 | UCCUGGUACAGCUUGCAGUAGUAUUUAGUUA | – | 0.00495 ± 0.0037
52 | UCCUGGAUGUCGAACGUAAGUAUUUAGUUC [g2:g12:cont:t1C] | < 0.0001 | –
53 | UCCUGCUACAGCUUGCUAUGUAUUUAGUAA | – | 0.0455 ± 0.019
54 | UCCUGGAUCAGCUUGCUAAGUAUUUUCAAA | – | 0.00483 ± 0.0036

Row | Sequence | pre-steady-state target cleavage rate [1] | pre-steady-state target cleavage rate [2]
55 | UCCUGGAUGUCCUUGCAUAGUAUUGAGUUA | – | 0.0563 ± 0.019
56 | UCCUGGAUGUCGAUGCAUAGUAUUUAGUCUA | – | 0.0115 ± 0.0055
57 | UCCUGGUACACGUUGCAUAGUAUUUAGAAA | – | 0.0229 ± 0.011
58 | UCCUGGUAGUCCUUGCAUAGUAUUUUCAAA | – | 0.0125 ± 0.0059
59 | UCCUCCUACAGCUACCAUAGUAUUUACAAA | – | 0.0179 ± 0.008
60 | UCCUGGAACAGCUUGCAUAGUUAAUAGUAA | – | 0.0133 ± 0.0056
61 | UCCUGGAACAGCUACGAUAGUAUUUAGUUA | – | 0.147 ± 0.011
62 | UCCUGGAUGUCGAUGCAAAGUAUUAAGUUA | – | 0.00433 ± 0.0038
63 | UCCUGGAUGUGCUUGGAUAGAAUUUAGUUA | – | 0.00729 ± 0.0047
64 | UCCUGGAUGAGCUUGCAUAGUAUUUAGGUA | – | 0.166 ± 0.04
65 | UCCUGGAUGUCGUAGCAUAGUAAUUAGUUA | – | 0.0159 ± 0.0054
66 | UCCUGGAUGUGCUUGCAUAGUAAUUAGUAA | – | 0.0721 ± 0.018
67 | UCCUGGAACAGCUUGCAUAGUUUUAGUUA | – | 0.0123 ± 0.0053
68 | UCCUGCUACAGCUUGCAUACUAUUUUCAAA | – | 0.0295 ± 0.01
69 | UCCUGGAACAGCAUGCAUAGUAUUUUCAAA | – | 0.066 ± 0.018
70 | UCCUGGAUGUCGAAGCAUAGUAUUAAGUUA | – | 0.034 ± 0.0088
71 | UCCUGGUACAGCUUGCAUAGUUUAUAGUUA | – | 0.0525 ± 0.018
72 | UCCUGCUACAGCAAGCAUAGUAUUUACAAA | – | 0.191 ± 0.055
73 | UCCUGGUACAGCAAGCAUAGUAUUUAGAAA | – | 0.104 ± 0.031
74 | UCCUGGAUGUCGAACAAUAGUAUUUAGUUA | < 0.0001 | –
75 | UCCUGGAUGAGCUUGCAUUGAAUUUAGUUA | – | 0.00697 ± 0.0027
76 | UCCUGGAUGAGCUUGCUUAGAAUUUAGUUA | – | 0.0121 ± 0.0047
77 | UCCUGGAUGUCGUUGCAUAGUAUAUAGUAA | – | 0.0526 ± 0.018
78 | UCCUGGAUGUCGAACGUAUCUAUUAAGUUA | < 0.0001 | –
79 | UCCUGGAUGUGCUUGCAUAGUAUUUUCUUA | – | 0.00861 ± 0.005
